Several values for one entry are separate records, joined by “and”; a condition that tells them apart may be missing. Equal entries are not always repeated. Inconclusive results are not listed. Unmarked numbers belong to inactive results. Activity calls are given as the source filed them. Calls come from the whole dose curve; as a rule, active = well fitted curve in the direction sought with a large enough effect in the repeat runs; inconclusive = weak or mixed curves; inactive = no such curve, though single readings can be large; an effect the other way counts as inactive or inconclusive.

Consider 30 compounds from PubChem BioAssay (Tox21).

Assay [1] deals with Cytochrome P450 2C19 (Homo sapiens) (UniProt P33261). Description: Cytochrome P450 Family 2 Subfamily C Member 19 (CYP2C19) small molecule antagonists: luciferase reporter qHTS assay (AID 1671197). For activity change, negative = inhibition: series mostly up to about 120 µM. Note: nearly all actives have a fitted effect of over 65% in size. In a few lines:
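Light output is proportional to CYP2C19 activity: proluciferin substrate is converted to luciferin, then detected by a luciferin detection reagent that also stops the 1 h, 37C NADPH-driven reaction. Ketoconazole serves as positive control.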
(A reporter such as luciferase makes a cellular process visible.)

The target in assay [2] is Cytochrome P450 2C9 (Homo sapiens) (UniProt P11712). Description: Cytochrome P450 Family 2 Subfamily C Member 9 (CYP2C9) small molecule antagonists: luciferase reporter qHTS assay (AID 1671198). For activity change, negative = inhibition: series mostly up to about 120 µM. Note: nearly all actives have a fitted effect of over 50% in size. The essentials: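 Enzyme-substrate mix preincubated with compound 10 min at room temperature; reaction started with NADPH regeneration solution, 1 h 37C. Luminescent luciferin product read after 20 min detection reagent.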

The target of assay [3] is Cytochrome P450 1A2 (Homo sapiens) (UniProt P05177). Nature of the assay: Cytochrome P450 Family 1 Subfamily A Member 2 (CYP1A2) small molecule antagonists: luciferase reporter qHTS assay (AID 1671199). For activity change, negative = inhibition: series mostly up to about 120 µM. Note: nearly all actives have a fitted effect of over 50% in size. The essentials:
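Signal from luciferin formed by CYP1A2 from a proluciferin substrate is read as luminescence, expressed in relative luminescence units. Compounds sit with enzyme 10 min, NADPH-driven reaction runs 1 h, all at room temperature.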

Assay [4] addresses Voltage-gated inwardly rectifying potassium channel KCNH2 (Homo sapiens) (UniProt Q12809). Nature of the assay: Human Ether-a-go-go-Related Gene (hERG) channel small molecule antagonists: fluorescence cell-based qHTS assay (AID 1671200).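 For activity change, negative = inhibition: hERG-expressing U2OS cells given a thallium stimulus after FluxOR II dye loading; series mostly up to about 77 µM.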 Note: nearly all actives have a fitted effect of over 50% in size. In a few lines:
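First, 1000 cells per well are seeded and cultured overnight at 37 C. Next, FluxOR II dye is loaded for 1 h at room temperature, protected from light. After 10 more minutes, stimulus is added and fluorescence is read.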

Assay [5] concerns the target Cytochrome P450 3A4 (Homo sapiens) (UniProt P08684). Description: Cytochrome P450 Family 3 Subfamily A Member 4 (CYP3A4) small molecule antagonists: luciferase reporter qHTS assay (AID 1671201). For activity change, negative = inhibition: series mostly up to about 120 µM. Note: nearly all actives have a fitted effect of over 50% in size. The essentials:
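Enzyme and proluciferin substrate are mixed with test chemicals for 10 min, then NADPH regeneration system drives turnover for 1 h at room temperature. A detection reagent halts the reaction; luminescence after 20 min gives relative activity.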
% is set by controls: 0 for no effect and ±100 for the full control effect; potency is the fitted concentration of half-maximal effect.

Chain of Cytochrome P450 3A4 (Homo sapiens) (P08684 whole entry, looked up): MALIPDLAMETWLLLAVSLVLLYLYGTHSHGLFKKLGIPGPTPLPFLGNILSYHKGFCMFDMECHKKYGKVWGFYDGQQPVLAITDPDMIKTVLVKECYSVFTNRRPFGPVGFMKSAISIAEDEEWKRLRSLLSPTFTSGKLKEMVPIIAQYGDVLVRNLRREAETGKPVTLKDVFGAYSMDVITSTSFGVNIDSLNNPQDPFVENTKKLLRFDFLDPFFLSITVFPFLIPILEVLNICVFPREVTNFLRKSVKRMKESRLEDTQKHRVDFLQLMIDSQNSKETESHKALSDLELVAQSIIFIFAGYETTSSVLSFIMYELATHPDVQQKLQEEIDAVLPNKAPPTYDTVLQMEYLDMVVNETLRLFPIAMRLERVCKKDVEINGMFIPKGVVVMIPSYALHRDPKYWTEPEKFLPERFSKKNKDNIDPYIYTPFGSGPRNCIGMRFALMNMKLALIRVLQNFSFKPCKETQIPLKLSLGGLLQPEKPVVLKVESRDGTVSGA
Chain of Cytochrome P450 1A2 (Homo sapiens) (P05177 whole entry, looked up): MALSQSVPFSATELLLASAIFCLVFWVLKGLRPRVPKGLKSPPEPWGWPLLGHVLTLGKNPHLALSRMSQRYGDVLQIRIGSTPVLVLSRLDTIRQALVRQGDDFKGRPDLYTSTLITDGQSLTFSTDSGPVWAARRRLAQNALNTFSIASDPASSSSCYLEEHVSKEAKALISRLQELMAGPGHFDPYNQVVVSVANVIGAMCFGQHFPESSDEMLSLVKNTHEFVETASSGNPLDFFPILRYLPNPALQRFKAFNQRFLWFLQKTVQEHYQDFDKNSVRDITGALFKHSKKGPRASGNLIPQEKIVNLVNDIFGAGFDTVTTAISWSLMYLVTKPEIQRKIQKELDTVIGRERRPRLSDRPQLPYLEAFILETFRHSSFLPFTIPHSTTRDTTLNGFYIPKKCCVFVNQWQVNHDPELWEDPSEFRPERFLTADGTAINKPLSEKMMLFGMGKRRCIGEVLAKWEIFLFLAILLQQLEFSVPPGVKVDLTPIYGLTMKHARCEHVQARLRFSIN
Chain of Cytochrome P450 2C9 (Homo sapiens) (P11712 whole entry, looked up): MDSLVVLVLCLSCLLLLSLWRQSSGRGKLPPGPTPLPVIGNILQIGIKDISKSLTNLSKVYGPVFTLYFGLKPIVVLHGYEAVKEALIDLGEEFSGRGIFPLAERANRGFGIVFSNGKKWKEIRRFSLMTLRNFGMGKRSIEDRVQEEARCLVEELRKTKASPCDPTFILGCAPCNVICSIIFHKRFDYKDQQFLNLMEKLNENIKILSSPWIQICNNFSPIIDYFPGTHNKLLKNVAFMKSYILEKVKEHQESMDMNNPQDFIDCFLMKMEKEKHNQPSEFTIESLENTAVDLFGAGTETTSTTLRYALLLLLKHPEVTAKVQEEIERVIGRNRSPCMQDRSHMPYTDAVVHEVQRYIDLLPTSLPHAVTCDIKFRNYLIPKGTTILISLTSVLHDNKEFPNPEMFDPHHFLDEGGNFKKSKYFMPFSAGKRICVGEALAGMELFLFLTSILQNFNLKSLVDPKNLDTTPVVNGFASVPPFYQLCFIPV
Chain of Voltage-gated inwardly rectifying potassium channel KCNH2 (Homo sapiens) (Q12809 whole entry, looked up): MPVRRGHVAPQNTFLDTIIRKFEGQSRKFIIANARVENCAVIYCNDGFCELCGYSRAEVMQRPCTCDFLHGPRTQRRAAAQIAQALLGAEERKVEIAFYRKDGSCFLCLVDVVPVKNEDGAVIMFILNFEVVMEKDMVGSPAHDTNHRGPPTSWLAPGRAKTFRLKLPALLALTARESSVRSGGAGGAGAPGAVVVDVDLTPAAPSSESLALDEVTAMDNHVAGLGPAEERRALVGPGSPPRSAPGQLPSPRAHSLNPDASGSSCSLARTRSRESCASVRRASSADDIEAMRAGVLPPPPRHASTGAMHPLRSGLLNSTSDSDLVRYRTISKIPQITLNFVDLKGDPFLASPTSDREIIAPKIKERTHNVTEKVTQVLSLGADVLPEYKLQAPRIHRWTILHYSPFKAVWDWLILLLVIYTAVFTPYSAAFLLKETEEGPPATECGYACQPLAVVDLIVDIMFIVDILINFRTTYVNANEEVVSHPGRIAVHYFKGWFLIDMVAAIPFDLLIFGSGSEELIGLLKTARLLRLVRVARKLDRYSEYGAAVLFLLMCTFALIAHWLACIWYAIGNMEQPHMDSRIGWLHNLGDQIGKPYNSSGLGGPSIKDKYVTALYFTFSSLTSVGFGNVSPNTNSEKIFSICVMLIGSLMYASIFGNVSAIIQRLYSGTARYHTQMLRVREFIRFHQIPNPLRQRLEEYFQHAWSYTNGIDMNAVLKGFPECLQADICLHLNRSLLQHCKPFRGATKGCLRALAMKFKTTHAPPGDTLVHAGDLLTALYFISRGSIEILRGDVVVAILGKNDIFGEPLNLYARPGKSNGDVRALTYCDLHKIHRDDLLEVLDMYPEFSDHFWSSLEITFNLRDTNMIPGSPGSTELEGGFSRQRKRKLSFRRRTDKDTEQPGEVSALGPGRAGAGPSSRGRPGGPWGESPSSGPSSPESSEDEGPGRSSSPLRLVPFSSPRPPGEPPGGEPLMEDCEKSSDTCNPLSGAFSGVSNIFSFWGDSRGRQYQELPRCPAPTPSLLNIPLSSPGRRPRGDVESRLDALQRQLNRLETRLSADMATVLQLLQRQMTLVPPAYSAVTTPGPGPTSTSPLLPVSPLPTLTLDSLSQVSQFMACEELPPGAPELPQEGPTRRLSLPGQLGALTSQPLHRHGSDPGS
Chain of Cytochrome P450 2C19 (Homo sapiens) (P33261 whole entry, looked up): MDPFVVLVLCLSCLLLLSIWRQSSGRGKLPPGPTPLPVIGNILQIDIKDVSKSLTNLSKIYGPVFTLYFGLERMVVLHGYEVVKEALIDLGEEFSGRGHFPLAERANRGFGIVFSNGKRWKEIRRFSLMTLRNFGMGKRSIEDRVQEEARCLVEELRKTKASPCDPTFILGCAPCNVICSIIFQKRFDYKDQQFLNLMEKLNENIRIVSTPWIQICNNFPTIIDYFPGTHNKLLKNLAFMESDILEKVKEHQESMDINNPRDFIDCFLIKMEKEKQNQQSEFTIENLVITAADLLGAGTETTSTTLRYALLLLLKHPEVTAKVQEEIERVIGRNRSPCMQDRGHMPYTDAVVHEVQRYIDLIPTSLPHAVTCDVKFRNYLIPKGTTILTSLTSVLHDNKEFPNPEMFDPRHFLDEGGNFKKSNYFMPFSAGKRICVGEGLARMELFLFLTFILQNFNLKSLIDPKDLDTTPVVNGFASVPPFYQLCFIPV

For `S=c1nccc[nH]1`, the figures for the Potency in assay [1], in assay [2] and in assay [3] were 31.8 µM (active), 20 µM (active) and 35.6 µM (active), respectively. Moreover, the Potency result in assay [4] and in assay [5] was “inactive” each time.
`C/C=C/C=C/COC(=O)C(C)C`: the Potency is 79.6 µM (active) in assay [1], 63.3 µM (active) in assay [2], 35.6 µM (active) in assay [3] and 28.3 µM (active) in assay [5]. For the same compound, the Potency entry in assay [4] was “inactive”.
For `CC(C)=CCNc1ncnc2c1ncn2[C@@H]1O[C@H](CO)[C@@H](O)[C@H]1O` the same measures were “inactive”, “inactive”, “inactive”, “inactive” and “inactive”.
For `CN1CCCCC1CCN1c2ccccc2Sc2ccc(S(C)=O)cc21` (configuration not stated), the Potency result in assay [1], in assay [2], in assay [3] and in assay [5] was “inactive” each time.
Consider `Clc1sc(Cl)c(Cl)c1Cl`, for which the Potency result in assay [1], in assay [2], in assay [3], in assay [4] and in assay [5] was “inactive” in each case.
Consider `CCCC1CCC(=O)CC1`, for which the Potency result in assay [1], in assay [2], in assay [3], in assay [4] and in assay [5] was “inactive” each time.
Take `CC1(C)[C@@H](O)CC[C@]2(C)[C@H]3C(=O)C=C4[C@@H]5C[C@@](C)(C(=O)O)CC[C@]5(C)CC[C@@]4(C)[C@]3(C)CC[C@@H]12`: the Potency entry in assay [1], in assay [2], in assay [3] and in assay [5] was “inactive” in each case.
With `Nc1nc(-c2ccccc2)cs1`, the Potency in assay [1] is 5.01 µM (active); in assay [2], 11.2 µM (active); in assay [3], 8.91 µM (active); in assay [5], 5.62 µM (active). Besides, the Potency entry in assay [4] is “inactive”.
As for `OC/C=C/CO`, the Potency entry in assay [1], in assay [2], in assay [3], in assay [4] and in assay [5] was “inactive” each time.
Turning to `CCn1c2ccccc2c2cc([N+](=O)[O-])ccc21`, the results for the Potency in assay [1] and in assay [3] were 7.96 µM (active) and 1.12 µM (active), respectively. Also, the Potency entry in assay [2] and in assay [5] was “inactive” throughout.
Take `COC(=O)C1=C(C)NC(C)=C(C(=O)OCCN2CCN(C(c3ccccc3)c3ccccc3)CC2)C1c1cccc([N+](=O)[O-])c1` (configuration not stated): the Potency in assay [1] is 2.45 µM (active); in assay [2], 0.692 µM (active); in assay [4], 5.35 µM (active). For the same compound, the Potency result in assay [3] and in assay [5] was “inactive” each time.
For the compound `Nc1ccc(Oc2ccc(Cl)cc2)cc1`, the Potency in assay [1] is 2.47 µM (active); in assay [2], 12.4 µM (active); in assay [3], 34.8 µM (active); in assay [5], 17.5 µM (active).
Turning to `Cc1nc(-c2ccc(Cl)cc2)oc1COC(C)(C)C(=O)O`, the Potency entry in assay [1], in assay [2], in assay [3], in assay [4] and in assay [5] was “inactive” throughout.
In the case of `[Cl][Pt-2]([Cl])([Cl])[Cl]`, the Potency in assay [1] is 22.6 µM (active); in assay [2] it was 25.3 µM (active); in assay [3], 35.7 µM (active). Further, the Potency result in assay [5] was “inactive”.
In the case of `CN(C)Cc1ccccc1O`, the Potency entry in assay [1], in assay [2], in assay [3], in assay [4] and in assay [5] was “inactive” each time.
Consider `C#C[C@]1(OC(C)=O)CC[C@H]2[C@@H]3CCC4=C[C@@H](OC(C)=O)CC[C@@H]4[C@H]3CC[C@@]21C`, for which the Potency in assay [1] is 21.9 µM (active); in assay [2], 12.3 µM (active). The Potency entry in assay [3], in assay [4] and in assay [5] was “inactive” in each case.
`CC(=O)[C@H]1CC[C@H]2[C@@H]3CCC4=CC(=O)CC[C@]4(C)[C@H]3CC[C@]12C`: the Potency in assay [1] was 3.54 µM (active) and 3.99 µM (active); in assay [2] it was 22.3 µM (active) and 25.2 µM (active); in assay [3] it was 31.7 µM (active). Moreover, in assay [5], the Potency result was “inactive”.
Regarding `COc1cc2nc(N3CCN(C(=O)c4ccco4)CC3)nc(N)c2cc1OC`, the activity change, negative = inhibition in assay [1] was 16.3% [at 23.6 µM]; in assay [2], 1.12% [at 23.6 µM]; in assay [3], 1.24% [at 23.6 µM]; in assay [4] it was -1.36% [at 15.8 µM]; in assay [5] it was 135% [at 23.6 µM].
For `O=C(O)c1ccc2cc(C(=O)O)ccc2c1`, in assay [1], the Potency was 32 µM (active). For the same compound, the Potency result in assay [2], in assay [3], in assay [4] and in assay [5] was “inactive” throughout.
Turning to `C[C@H]1NCc2cc(-c3ccc4c(=O)c(C(=O)O)cn(C5CC5)c4c3OC(F)F)ccc21`, the activity change, negative = inhibition in assay [1] was -6.59% [at 23.6 µM]; in assay [2], 0.717% [at 23.6 µM]; in assay [3], 13.9% [at 23.6 µM]; in assay [4], -3.88% [at 15.8 µM]; in assay [5], 10.5% [at 23.6 µM].
With `NC(=S)NC(N)=S`, the Potency in assay [1] was 20 µM (active); in assay [2], 7.96 µM (active); in assay [3], 35.6 µM (active). Besides, the Potency result in assay [4] and in assay [5] was “inactive” throughout.
`O=S(=O)(O)c1ccc(N=Nc2c(O)ccc3ccccc23)cc1`: the Potency in assay [1] is 11.2 µM (active); in assay [2] it was 31.7 µM (active); in assay [3], 31.7 µM (active); in assay [5], 35.6 µM (active). In addition, the Potency entry in assay [4] was “inactive”.
Regarding `CCC(=O)OC(=O)CC`, the Potency result in assay [1], in assay [2], in assay [3], in assay [4] and in assay [5] was “inactive” in each case.
`O=C1OC2(c3ccc(O)cc3Oc3cc(O)ccc32)c2ccc(N=C=S)cc21`: the Potency in assay [1] and in assay [2] was 72.3 µM (active) throughout. Besides, the Potency result in assay [4] and in assay [5] was “inactive” in each case.
Regarding `CC(C)Cn1cnc2c(N)nc3ccccc3c21`, the activity change, negative = inhibition in assay [1] is 10.1% [at 23.6 µM]; in assay [2], -3.29% [at 23.6 µM]; in assay [4], -8.33% [at 15.8 µM].
As for `O=C(O)c1cc(N=Nc2ccc([N+](=O)[O-])cc2)ccc1O`, the Potency in assay [1] is 39.2 µM (active); in assay [2], 34.9 µM (active). In addition, the Potency entry in assay [4] is “inactive”.
Consider `CC1(C)CC(O)CC(C)(C)N1`, for which the Potency entry in assay [1], in assay [2], in assay [4] and in assay [5] was “inactive” in each case.
`O=[N+]([O-])c1cccc(C(F)(F)F)c1`: the Potency entry in assay [1], in assay [2] and in assay [4] was “inactive” in each case.
Take `Cc1cc(-n2nc3ccc(Cl)cc3n2)c(O)c(C(C)(C)C)c1`: the Potency result in assay [1], in assay [2] and in assay [4] was “inactive” each time.
For `CN(C)CCN1CCN(c2cccc(Cl)c2)C1=O`, the Potency entry in assay [1], in assay [2] and in assay [4] was “inactive” in each case.
